From PubChem BioAssay (Tox21)
A number with no mark means an inactive call. Results filed as inconclusive are left out. Where a call stands in place of a potency, no number is given. The source made the active and inactive calls. Unless noted, calls come from the whole dose curve; as a rule, active = well fitted curve in the direction sought with a large enough effect in the repeat runs; inconclusive = weak or mixed curves; inactive = no such curve, though single readings can be large; an effect the other way counts as inactive or inconclusive.

Columns and labels:
[1] = qHTS assay to identify small molecule agonists of the hypoxia (HIF-1) signaling pathway - cell viability counter screen (AID 1224844; calls by dose curve; note: nearly all actives have a fitted effect of over 50% in size)
In short: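 HRE-bla ME-180; 0.5% dFBS; cpd 17 h, 37C, 5% CO2; CellTiter-Glo lum., 30 min RT, post-FRET read, same wells.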

[2] = qHTS assay to identify small molecule agonists of the hypoxia (HIF-1) signaling pathway (AID 1224846; active = well fitted activation curve with a large enough effect in the signal ratio in the repeat runs, not every such curve was filed as active; the % refers to the signal ratio)
In short: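 Reporter induction in HRE-bla ME-180 cells is taken as agonism: cells sit 5 hrs after plating, receive compounds or DMSO only, incubate 17 hrs at 37C under 5% CO2, and are loaded with CCF4-AM for beta-lactamase FRET measurement.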

[3] = qHTS assay to identify small molecule agonists of H2AX - cell viability counter screen (AID 1224847; calls by dose curve; note: nearly all actives have a fitted effect of over 30% in size; note: potency is the fitted concentration of half-maximal effect)
In short: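 For this counter screen, overnight-attached CHO-K1 cells received test compounds (15 concentrations, 0.76% DMSO final); 3 hr later at 37C, CellTiter-Glo reagent was added and luminescence recorded after 30 min at room temperature.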

[4] = qHTS assay to identify small molecule antagonists of the estrogen related receptor (ERR) signaling pathway from Tox21 library (AID 1224848); note: nearly all actives have a fitted effect of over 50% in size
In short: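 Compounds dissolved in DMSO are pin-transferred onto ERR reporter cells (2,000 per well) that have settled for 6 h at 37 C. Plates then incubate 18 h at 37 C before ONE-Glo luciferase reagent and a luminescence read 30 min later.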

[5] = qHTS assay to identify small molecule agonists of the estrogen related receptor (ERR) signaling pathway from Tox21 library (AID 1224849; calls by dose curve; note: nearly all actives have a fitted effect of over 15% in size); details: ERR reporter cell line, ONE-Glo luciferase, 18 h
In short: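 Tox21 compounds tested for ERR agonism in an NTP reporter cell line: 18 h treatment at 37 C, then ONE-Glo luminescence.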

[6] = qHTS RealTime-Glo MT Cell Viability Assay in HepG2 cells - 24 hour (AID 1224867); note: nearly all actives have a fitted effect of over 50% in size
In short: (§1)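 HepG2 cells (600/well) were dispensed with RealTime-Glo reagents, incubated 5 h at 37 °C, then treated with compounds in DMSO for up to 40 h. Nonlytic NanoLuc luminescence reflecting viable cells was read at each stated time point.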

[7] = qHTS RealTime-Glo MT Cell Viability Assay in HEK293 cells - 32 hour (AID 1224868); note: top concentration of the series differs between compounds; nearly all actives have a fitted effect of over 50% in size
In short: (§2)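 HEK293 cells seeded with NanoLuc/prosubstrate reagent, rested 5 h at 37 C, then dosed and kept at 37 C up to 40 h. Nonlytic real-time luminescence from viable cells read at 0, 8, 16, 24, 32 and 40 h.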

[8] = A CellTox Green Cytotoxicity Assay to monitor cytotoxicity in HEK293 cells - 0 hour (AID 1224869); note: nearly all actives have a fitted effect of over 50% in size; note: potency is the fitted concentration of half-maximal effect
In short: (§3)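 Tox21 screen in HEK293: membrane-impermeant cyanine dye fluoresces on binding dead-cell DNA; compound pinned 5 h post-seeding, plates held at 37 C, signal read repeatedly through 40 h.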

[9] = A CellTox Green Cytotoxicity Assay to monitor cytotoxicity in HEK293 cells - 40 hour (AID 1224871); note: nearly all actives have a fitted effect of over 45% in size; note: potency is the fitted concentration of half-maximal effect
In short: as §3

[10] = qHTS RealTime-Glo MT Cell Viability Assay in HEK293 cells - 16 hour (AID 1224872)
In short: as §2

[11] = qHTS RealTime-Glo MT Cell Viability Assay in HEK293 cells - 40 hour (AID 1224874); details: RealTime-Glo luminescence; max response: hits give low values; note: nearly all actives have a fitted effect of over 50% in size
In short: (§4)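 HEK293 + NanoLuc + prosubstrate, 600 cells/well; 5 h, 37 C/5% CO2; compound 23 nL in DMSO by pintool; 37 C; luminescence read at 0, 8, 16, 24, 32 and 40 h time points.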

[12] = A CellTox Green Cytotoxicity Assay to monitor cytotoxicity in HEK293 cells - 24 hour (AID 1224875); note: nearly all actives have a fitted effect of over 45% in size; note: potency is the fitted concentration of half-maximal effect
In short: as §3

[13] = A CellTox Green Cytotoxicity Assay to monitor cytotoxicity in HepG2 cells - 16 hour (AID 1224876); note: nearly all actives have a fitted effect of over 45% in size; note: potency is the fitted concentration of half-maximal effect
In short: (§5)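 Measurements at 0, 8, 16, 24, 32 and 40 h of treatment captured CellTox Green fluorescence in HepG2 cells that had been co-plated with reagent and preincubated 5 h at 37 C/5% CO2.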

[14] = qHTS RealTime-Glo MT Cell Viability Assay in HepG2 cells - 32 hour (AID 1224877); note: nearly all actives have a fitted effect of over 55% in size
In short: as §1

[15] = A CellTox Green Cytotoxicity Assay to monitor cytotoxicity in HepG2 cells - 24 hour (AID 1224878); note: nearly all actives have a fitted effect of over 45% in size; note: potency is the fitted concentration of half-maximal effect
In short: as §5

[16] = A CellTox Green Cytotoxicity Assay to monitor cytotoxicity in HepG2 cells - 40 hour (AID 1224879); note: nearly all actives have a fitted effect of over 40% in size; note: potency is the fitted concentration of half-maximal effect
In short: as §5

[17] = qHTS RealTime-Glo MT Cell Viability Assay in HepG2 cells - 40 hour (AID 1224870); note: nearly all actives have a fitted effect of over 50% in size
In short: (§6)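 HepG2 cells (600/well) mixed with RealTime-Glo MT reagent, settled 5 h at 37 C/5% CO2 before compound addition. Nonlytic NanoLuc luminescence from viable-cell prosubstrate reduction read repeatedly during 40 h treatment at 37 C.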

[18] = qHTS RealTime-Glo MT Cell Viability Assay in HEK293 cells - 0 hour (AID 1224880)
In short: as §4

[19] = qHTS RealTime-Glo MT Cell Viability Assay in HepG2 cells - 8 hour (AID 1224873); note: nearly all actives have a fitted effect of over 55% in size
In short: as §6

| SMILES | Potency [1] | Potency [2] | Potency [3] | Potency [4] | activity change, positive = activation ([5]; at 42.5 µM (top of the series)) | Potency [6] | Potency [7] | Potency [8] | Potency [9] | Potency [10] | max response [11] | Potency [12] | Potency [13] | Potency [14] | Potency [15] | Potency [16] | Potency [17] | Potency [18] | Potency [19] | activity change, positive = activation ([5]; at 92.4 µM (top of the series)) |
| --- | --- | --- | --- | --- | --- | --- | --- | --- | --- | --- | --- | --- | --- | --- | --- | --- | --- | --- | --- | --- |
| CC(C)(c1cc(Br)c(OCC(Br)CBr)c(Br)c1)c1cc(Br)c(OCC(Br)CBr)c(Br)c1 (stereo unspecified) | inactive | inactive | inactive | inactive | 2.35% | inactive | inactive | inactive | inactive | inactive | -0.358% | inactive | inactive | inactive | inactive | inactive | – | – | – | – |
| Clc1nnc(Cl)c2ccccc12 | inactive | inactive | inactive | – | – | inactive | inactive | inactive | inactive | inactive | -4.03% | – | inactive | inactive | inactive | inactive | inactive | inactive | – | – |
| O=[N+]([O-])c1ccc(F)c(Cl)c1 | inactive | inactive | inactive | – | – | inactive | inactive | inactive | inactive | inactive | 14.6% | inactive | inactive | inactive | inactive | inactive | inactive | inactive | inactive | – |
| Nc1nc2c(ncn2COCCO)c(=O)[nH]1 | inactive | inactive | inactive | inactive | -1.87% | – | inactive | inactive | – | inactive | 0.456% | – | inactive | inactive | inactive | inactive | inactive | – | inactive | – |
| O=C1C(c2[nH]c3ccc(S(=O)(=O)O)cc3c2O)=Nc2ccc(S(=O)(=O)O)cc21 | inactive | inactive | inactive | inactive | – | inactive | inactive | inactive | – | inactive | 10.2% | inactive | inactive | inactive | inactive | inactive | inactive | inactive | inactive | -7.96% |
| CCCCOC(=O)CC | inactive | inactive | inactive | – | – | inactive | inactive | inactive | inactive | inactive | 2.07% | – | – | inactive | – | – | inactive | inactive | inactive | – |
| CCCC(=O)OCCc1ccccc1 | inactive | inactive | inactive | – | – | inactive | inactive | 43.6 µM (active) | 49 µM (active) | inactive | 5.68% | 43.6 µM (active) | 43.6 µM (active) | inactive | 43.6 µM (active) | 49 µM (active) | inactive | inactive | inactive | – |
| CC1=CCC(=C(C)C)CC1 | inactive | inactive | inactive | – | – | inactive | inactive | inactive | inactive | inactive | -2.74% | – | inactive | inactive | inactive | – | – | inactive | inactive | – |
| O=C(O)Cc1ccc2c(c1)C(=O)c1ccccc1CO2 | inactive | inactive | inactive | – | – | inactive | inactive | inactive | inactive | inactive | 1.5% | – | inactive | inactive | inactive | inactive | inactive | – | inactive | – |
| Nc1ccc(NCCO)c([N+](=O)[O-])c1 | inactive | inactive | 80 µM (active) | inactive | – | – | inactive | inactive | – | inactive | 0.226% | inactive | inactive | inactive | inactive | – | inactive | – | inactive | -17.2% |
| c1ccc(SSc2ccccc2)cc1 | inactive | inactive | inactive | – | – | inactive | inactive | inactive | inactive | inactive | -15.4% | inactive | inactive | inactive | inactive | inactive | inactive | – | inactive | – |
| COc1cc(S(=O)(=O)O)c(C)cc1N=Nc1c(O)ccc2cc(S(=O)(=O)O)ccc12 | inactive | inactive | 45 µM (active) | – | – | – | inactive | inactive | inactive | inactive | -10.3% | inactive | inactive | – | inactive | inactive | inactive | inactive | – | -21.5% |
| CC1=Nc2ccccc2C1(C)C | inactive | inactive | 89.9 µM (active) | inactive | – | – | – | inactive | – | inactive | – | inactive | – | inactive | 49 µM (active) | 38.9 µM (active) | inactive | inactive | inactive | – |
| OCC(F)(F)F | inactive | inactive | inactive | inactive | – | – | inactive | inactive | inactive | inactive | 19.1% | inactive | inactive | inactive | inactive | – | inactive | inactive | inactive | -0.31% |
